An excerpt weighted towards active compounds, which were near 12% of everything screened.
BAZ2B block = inhibitors of human BAZ2B bromodomain | Q9UIF8 | AlphaScreen BAZ2B-H3K14Ac peptide displacement | Potency, µM (doses to about 114 µM), for the others: top-dose activity change, negative = inhibition, actives largely listed as inhibitors | 360,000 tested, 4.4% active; also: % is scaled to controls: 0 for no effect and ±100 for the full control effect; nearly all actives have a fitted effect of over 60% in size
Target sequence (Q9UIF8 whole entry, looked up): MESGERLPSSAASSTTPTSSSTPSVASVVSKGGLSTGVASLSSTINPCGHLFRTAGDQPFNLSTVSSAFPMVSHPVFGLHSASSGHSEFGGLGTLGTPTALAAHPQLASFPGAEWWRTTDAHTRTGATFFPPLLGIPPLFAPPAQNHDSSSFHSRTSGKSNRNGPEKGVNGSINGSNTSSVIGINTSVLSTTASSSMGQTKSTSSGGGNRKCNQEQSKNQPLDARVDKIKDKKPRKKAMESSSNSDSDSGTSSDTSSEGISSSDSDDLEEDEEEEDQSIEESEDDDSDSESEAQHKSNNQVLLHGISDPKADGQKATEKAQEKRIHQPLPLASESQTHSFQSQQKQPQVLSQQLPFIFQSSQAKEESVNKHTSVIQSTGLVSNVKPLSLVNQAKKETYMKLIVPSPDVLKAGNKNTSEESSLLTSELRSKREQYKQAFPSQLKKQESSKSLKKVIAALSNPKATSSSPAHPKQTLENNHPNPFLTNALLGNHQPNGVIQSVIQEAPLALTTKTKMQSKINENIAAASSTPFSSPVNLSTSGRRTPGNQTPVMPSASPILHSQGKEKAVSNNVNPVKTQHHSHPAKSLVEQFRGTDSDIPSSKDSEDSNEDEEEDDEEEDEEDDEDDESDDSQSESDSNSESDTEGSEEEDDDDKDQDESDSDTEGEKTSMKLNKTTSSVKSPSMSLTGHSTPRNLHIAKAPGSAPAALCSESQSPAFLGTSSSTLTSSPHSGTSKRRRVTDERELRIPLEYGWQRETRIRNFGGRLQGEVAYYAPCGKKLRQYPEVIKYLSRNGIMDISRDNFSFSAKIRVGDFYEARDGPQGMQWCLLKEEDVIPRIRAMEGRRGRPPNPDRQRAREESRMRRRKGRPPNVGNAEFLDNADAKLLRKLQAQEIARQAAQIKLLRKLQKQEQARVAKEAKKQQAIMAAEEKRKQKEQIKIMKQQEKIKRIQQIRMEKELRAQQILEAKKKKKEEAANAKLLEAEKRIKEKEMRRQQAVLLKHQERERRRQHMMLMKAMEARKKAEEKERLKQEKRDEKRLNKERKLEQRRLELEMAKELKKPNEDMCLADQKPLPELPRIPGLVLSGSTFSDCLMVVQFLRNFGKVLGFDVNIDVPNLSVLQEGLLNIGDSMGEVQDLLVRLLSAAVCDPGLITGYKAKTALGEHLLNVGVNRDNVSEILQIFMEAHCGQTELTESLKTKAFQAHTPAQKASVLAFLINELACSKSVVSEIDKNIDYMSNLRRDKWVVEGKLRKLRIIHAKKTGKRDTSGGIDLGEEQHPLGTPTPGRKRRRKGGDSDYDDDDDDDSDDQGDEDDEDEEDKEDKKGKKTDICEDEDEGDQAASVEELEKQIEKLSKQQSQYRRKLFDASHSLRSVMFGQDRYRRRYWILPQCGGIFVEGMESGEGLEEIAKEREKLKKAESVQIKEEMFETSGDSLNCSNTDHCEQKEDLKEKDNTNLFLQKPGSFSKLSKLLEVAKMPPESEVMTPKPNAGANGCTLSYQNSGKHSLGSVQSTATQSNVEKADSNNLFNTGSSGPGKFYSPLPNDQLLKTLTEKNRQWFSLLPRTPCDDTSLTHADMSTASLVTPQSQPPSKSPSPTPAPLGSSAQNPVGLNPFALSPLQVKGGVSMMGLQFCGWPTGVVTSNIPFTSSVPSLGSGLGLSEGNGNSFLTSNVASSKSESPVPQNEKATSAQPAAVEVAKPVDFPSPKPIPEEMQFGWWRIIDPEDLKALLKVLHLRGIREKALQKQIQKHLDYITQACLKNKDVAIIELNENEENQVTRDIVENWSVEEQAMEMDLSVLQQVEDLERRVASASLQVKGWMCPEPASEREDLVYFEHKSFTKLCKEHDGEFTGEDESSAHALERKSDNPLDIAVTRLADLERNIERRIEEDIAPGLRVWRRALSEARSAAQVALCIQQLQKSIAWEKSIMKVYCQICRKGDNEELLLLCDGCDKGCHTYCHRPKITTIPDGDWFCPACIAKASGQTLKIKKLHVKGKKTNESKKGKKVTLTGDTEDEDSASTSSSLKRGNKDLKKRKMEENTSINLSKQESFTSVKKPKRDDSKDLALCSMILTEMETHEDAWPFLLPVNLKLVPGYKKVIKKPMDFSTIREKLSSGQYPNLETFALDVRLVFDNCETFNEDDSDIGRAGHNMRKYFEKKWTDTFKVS
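Multi-concentration screen (max 110 uM) measuring displacement of acetylated histone H3 peptide from BAZ2B by AlphaScreen, using 50 nM protein, 50 nM peptide and 10 ug/mL streptavidin donor plus Ni-chelate acceptor beads.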
JMJD2A Tudor inh = JMJD2A Tudor domain (human) inhibition. AlphaScreen JMJD2A-Tudor / H3K4me3 peptide binding. AID 504339. O75164. Potency, µM (series often up to 114 µM), for inactives: top-dose activity change, negative = inhibition, usual class: inhibitors. 390,000 tested, 4.4% active; also: % is scaled to controls: 0 for no effect and ±100 for the full control effect; nearly all actives have a fitted effect of over 50% in size
G9a block = inhibitors of human histone lysine methyltransferase G9a | Q96KQ7 | G9a H3K9 monomethylation, AlphaScreen, 2 h | Potency, µM (doses to about 102 µM), inactives show at the top dose activity, negative = inhibition, hits mostly inhibitors | 350,000 tested, 8.8% active | AID 504332; also: % is scaled to controls: 0 for no effect and ±100 for the full control effect; nearly all actives have a fitted effect of over 75% in size
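Compounds were preincubated with 20 nM G9a for 15 min, after which biotinylated H3K9 peptide (500 nM) and SAM (20 uM) started a 2 h room-temperature reaction. Monomethylated product was quantified by antibody-based AlphaScreen chemiluminescence.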
HP1b chromo inh = blocks HP1-beta chromodomain binding to methylated histone tails. P83916. AlphaScreen HP1-beta / biotin-H3K9me3 peptide binding. Potency, µM (titrated, usually from 114 µM), for inactives: top-dose activity change, negative = inhibition, most hits filed as inhibitors. 390,000 tested, 0.56% active. AID 540317; also: nearly all actives have a fitted effect of over 70% in size
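AlphaScreen: HP1-beta (50 nM) preformed 30 min with biotin-H3(1-18)K9me3 peptide (50 nM) in PBS pH 7.4, 0.01% Tween-20. Compound added for 30 min at RT, then streptavidin donor/nickel chelate acceptor beads (10 ug/mL) for 30 min.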
L3MBTL1 inh = inhibitors of human L3MBTL1; Q9Y468; AlphaScreen L3MBTL1–H3K9me1 peptide binding; Potency, µM (highest dose often 57.1 µM), for inactives: at the top dose activity, negative = inhibition, usual class: inhibitors; 230,000 tested, 0.66% active; AID 485360; also: % is scaled to controls: 0 for no effect and ±100 for the full control effect; nearly all actives have a fitted effect of over 60% in size
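Read-out is AlphaScreen signal from streptavidin donor and nickel chelate acceptor beads (10 ug/mL final each) bridging L3MBTL1 (50 nM) and biotinylated K9-monomethylated H3(1-15) peptide (75 nM), after 30 min compound exposure at room temperature.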
Sfp inh = Sfp phosphopantetheinyl transferase inhibition; Biochemical Sfp PPTase activity, qHTS; Potency, µM, for inactives: largest response in the series, negative = inhibition, actives largely listed as inhibitors; 310,000 tested, 3.5% active;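 also: the enzyme is Sfp with the accession as filed and its product quenches rhodamine fluorescence; 0% = enzyme reaction without inhibitor and -100% = no enzyme wells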
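Reaction rates are the 30-min fluorescence difference (ex 525, em 598 nm) in wells containing 15 nM Sfp, 5 uM rhodamine-CoA and 12.5 uM BHQ-2-YbbR at pH 7.6 with 10 mM MgCl2.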
* = called active by the depositor; ! = not active in a repeat; [ ] = another dose, or the depositor's remark. Calls follow the shape of the dose curve; as a rule, active = well fitted curve in the direction sought with a large enough effect; inconclusive = small, poorly fitted or top-dose-only effect, or another doubt; inactive = no such curve, though single readings can be large; an effect the other way counts as inactive or inconclusive. Potency is read from the fitted curve at half-maximal effect.

What do the screens show for `CSc1ccccc1C(=O)NC1CCCN(c2ccc(C(F)(F)F)cn2)C1` (stereo not drawn)?
BAZ2B block: -13%[57.1 µM]; JMJD2A Tudor inh: -6%; G9a block: 8.9µM*; HP1b chromo inh: 67%; Sfp inh: 8%

How did Cc1ccc(C)c(NC(=O)NCCN2CCCCC2)c1 do in these assays?
BAZ2B block: -13%; JMJD2A Tudor inh: -5%; G9a block: -9%; HP1b chromo inh: 39%; L3MBTL1 inh: -2%; Sfp inh: 15%

What do the screens show for `Cc1onc(-c2ccccc2)c1C(=O)Nc1ncc([N+](=O)[O-])s1`?
BAZ2B block: -29%; JMJD2A Tudor inh: -15%; G9a block: 45µM*; HP1b chromo inh: -3%; Sfp inh: 5%

How did CC1SC(c2ccccc2Cl)NC1=O (stereo not drawn) do in these assays?
BAZ2B block: 10%; JMJD2A Tudor inh: -13%; G9a block: 4%; HP1b chromo inh: 22%; Sfp inh: 5%

Results for CCCCn1c(-c2ccc(OC(F)F)cc2)nc2c1c(=O)[nH]c(=O)n2CC(C)C ?
BAZ2B block: 24%; JMJD2A Tudor inh: -5%; G9a block: 50µM*; HP1b chromo inh: 38%; Sfp inh: 2%

Results for COc1ccc(-c2coc3cc(O)cc(O)c3c2=O)cc1 ?
BAZ2B block: -24%; JMJD2A Tudor inh: -20%; G9a block: -3%; HP1b chromo inh: 9%; L3MBTL1 inh: -6%; Sfp inh: 50µM*!

How did Nc1nc(CN2CCN(Cc3ccccc3)CC2)nc(Nc2ccc3c(c2)OCCO3)n1 do in these assays?
BAZ2B block: 20µM*; JMJD2A Tudor inh: inconclusive; G9a block: -13%[12.7 µM]; HP1b chromo inh: 27%; Sfp inh: -5%

How did C/C=C\C=C/C(=O)Nc1cccc(C2=NOC3(C2)C[C@H](C(N)=O)N(C(=O)Cc2ccc([N+](=O)[O-])cc2)C3)c1 (stereo partly drawn) do in these assays?
BAZ2B block: -22%; JMJD2A Tudor inh: 79µM*; G9a block: inconclusive; HP1b chromo inh: inconclusive; Sfp inh: 13µM*

What do the screens show for `CC(=O)Nc1ccc(-n2c(C)ccc2-c2ccccc2)cc1`?
BAZ2B block: inconclusive; JMJD2A Tudor inh: -28%; G9a block: inconclusive; HP1b chromo inh: -1%; Sfp inh: -7%

Results for CCN(CC)CCCCn1c(-c2ccccc2)nc2c(NC3CCCCC3)nc(C)nc21 ?
Sfp inh: 13%

What do the screens show for `C=C(C)C(=O)N1CC2(CC(c3cccc(NC(=O)/C=C\C)c3)=NO2)C[C@H]1C(N)=O` (stereo partly drawn)?
BAZ2B block: 8%; JMJD2A Tudor inh: 6%; G9a block: 14%[59 µM]; HP1b chromo inh: 40%; Sfp inh: 18%

Results for N#Cc1c[nH]n2c(NC3CCCCC3)c(-c3ccccc3F)nc12 ?
BAZ2B block: -12%; JMJD2A Tudor inh: -16%; G9a block: -7%[59 µM]; HP1b chromo inh: 3%

How did CN1/C(=C\C(=S)NC(=O)c2ccc([N+](=O)[O-])cc2)C(C)(C)c2ccccc21 do in these assays?
BAZ2B block: inconclusive; JMJD2A Tudor inh: 50µM*; G9a block: 45µM*; HP1b chromo inh: inconclusive; L3MBTL1 inh: -14%; Sfp inh: inconclusive

What do the screens show for `O=C(CCCN1C(=O)/C(=C\c2ccccc2)SC1=S)Nc1ccc(O)cc1`?
BAZ2B block: inconclusive; JMJD2A Tudor inh: inconclusive; G9a block: -25%; HP1b chromo inh: -6%; L3MBTL1 inh: -30%; Sfp inh: -1%

How did O=C1OCCC/C1=C\c1ccc2c(c1)OCO2 do in these assays?
BAZ2B block: -38%; JMJD2A Tudor inh: -15%; G9a block: -13%[12.7 µM]; HP1b chromo inh: 29%; Sfp inh: -10%

Results for OC(COc1ccc2c(c1)OCO2)CN1CCN(c2ccccc2)CC1 (stereo not drawn) ?
BAZ2B block: -38%; JMJD2A Tudor inh: inconclusive; G9a block: 50µM*; HP1b chromo inh: 2%; L3MBTL1 inh: -20%; Sfp inh: inconclusive

How did CS(=O)(=O)N(Cc1ccc(Cl)cc1)c1ccc(C(=O)N/N=C/c2cc3ccccc3nc2Cl)cc1 do in these assays?
BAZ2B block: -5%; JMJD2A Tudor inh: -8%; G9a block: -12%[59 µM]; HP1b chromo inh: 37%; L3MBTL1 inh: 3%; Sfp inh: -27%

Results for COc1ccc(-c2ccc(-c3noc(C(C)C)n3)c(OC)n2)cc1 ?
JMJD2A Tudor inh: 73%; G9a block: 29%[59 µM]; HP1b chromo inh: 175%; L3MBTL1 inh: 24%; Sfp inh: 56µM*

How did COc1cc(N(C)C)ccc1C=c1c2ccccc2n2c1cc(-c1ccccc1)[n+]2C do in these assays?
JMJD2A Tudor inh: 18µM*; HP1b chromo inh: inconclusive

What do the screens show for `O=C1C=C(NCc2ccccc2)c2ccccc2C1=O`?
BAZ2B block: -31%; JMJD2A Tudor inh: -33%; G9a block: inconclusive; HP1b chromo inh: 5%; L3MBTL1 inh: 22µM*; Sfp inh: 22µM*

Results for Cc1ccc(C2c3c(oc4cc(C)c(C)cc4c3=O)C(=O)N2CCCN2CCOCC2)cc1 (stereo not drawn) ?
BAZ2B block: -1%; JMJD2A Tudor inh: -29%; G9a block: 40µM*; HP1b chromo inh: 24%; L3MBTL1 inh: -1%; Sfp inh: -14%

What do the screens show for `Cc1ccc(S(=O)(=O)N2CCN(c3nc(-c4cccs4)nc4nc[nH]c34)CC2)cc1`?
JMJD2A Tudor inh: -18%; HP1b chromo inh: 23%

Results for CCOc1ccc(NC(=S)Nc2cccnc2)cc1 ?
BAZ2B block: -14%; JMJD2A Tudor inh: -10%; G9a block: 45µM*; HP1b chromo inh: -9%; L3MBTL1 inh: -11%; Sfp inh: inconclusive

How did CC1(C)CC(=O)C=C(c2ccc(-c3ccccc3)cc2)C1 do in these assays?
BAZ2B block: 8%; JMJD2A Tudor inh: -7%; G9a block: -3%[0.501 µM]; HP1b chromo inh: 50%; L3MBTL1 inh: -1%

How did CC(=O)OCC1OC(n2cnc3c(Cl)nc(Cl)nc32)C(OC(C)=O)C1OC(C)=O (stereo not drawn) do in these assays?
Sfp inh: 10%

What do the screens show for `COc1cc(C2CC(=O)Nc3cc4c(cc32)OCO4)cc(OC)c1O` (stereo not drawn)?
BAZ2B block: -28%; JMJD2A Tudor inh: -20%; G9a block: inconclusive; HP1b chromo inh: 8%

How did COc1ccc(OCC2c3cc(OC)c(OC)cc3CCN2C(=O)C(C)C)cc1 (stereo not drawn) do in these assays?
BAZ2B block: -37%; JMJD2A Tudor inh: 56µM*; G9a block: inconclusive; HP1b chromo inh: -8%; Sfp inh: 1%

High-throughput results from PubChem BioAssay.
